HSP90 refold inh: HSP90 refolding inhibition in rabbit reticulocyte lysate; inhibition, % at 5.6 µM; 290,000 tested, 0.91% active; luciferase refolding luminescence, 3 h;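 active = inhibition above the screen-wide mean plus 3 SD, computed separately per campaign, cut at about 16% in these data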;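 note: 0% = DMSO wells and 100% = 60 µM geldanamycin wells; inhibitors lower the luminescence because luciferase stays unfolded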
HSF1 activator: increases HSF-1 driven luciferase reporter signal. NIH3T3-HGL HSF-1 luciferase reporter, MG132, 8 h; 100% = twice DMSO control signal. activation, % at 9 µM. 300,000 tested, 1.7% active. AID 504408;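 active = mean replicate activation of at least 50% with a set share of replicates each reaching 50%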;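 note: 0% = median of the neutral control wells and 100% = twice that signal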
GAA850 FXN act: activators of GAA850 frataxin (FXN) promoter; HEK293 lucGAA850 FXN promoter luciferase reporter, 24 h; percent of 10 µM SAHA response; activation, % at 6 µM; 360,000 tested, 0.56% active; AID 540364;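 active = activation above the average of all compounds screened plus 3 SD, cutoff fixed separately per campaign, cut at about 7.5% in these data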;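 note: 0% = DMSO wells and 100% = 10 µM SAHA wells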
HSF1 inhib: HSF1 inhibition; NIH3T3-HGL HSE-luciferase, MG132-induced, luminescence 8 h; stronger effect = lower value; activity change, negative = inhibition, % at 7.5 µM (by protocol); 300,000 tested, 0.77% active; AID 2098;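 active = more than half of replicate wells show activity change below -50%, luminescence cut by over half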;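 note: luciferase reports HSF-1 transcriptional activity via heat shock element; 0% = median of DMSO wells and -100% = zero luminescence signal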
AHR activator: activators of human aryl hydrocarbon receptor. AHR-responsive luciferase reporter cells, luminescence. 320,000 tested, 2.5% active. activation, % at 5 µM. P35869; in the data active = activation above about 47%;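 note: 0% = vehicle wells and 100% = reference agonist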
Target sequence (P35869 whole entry, looked up): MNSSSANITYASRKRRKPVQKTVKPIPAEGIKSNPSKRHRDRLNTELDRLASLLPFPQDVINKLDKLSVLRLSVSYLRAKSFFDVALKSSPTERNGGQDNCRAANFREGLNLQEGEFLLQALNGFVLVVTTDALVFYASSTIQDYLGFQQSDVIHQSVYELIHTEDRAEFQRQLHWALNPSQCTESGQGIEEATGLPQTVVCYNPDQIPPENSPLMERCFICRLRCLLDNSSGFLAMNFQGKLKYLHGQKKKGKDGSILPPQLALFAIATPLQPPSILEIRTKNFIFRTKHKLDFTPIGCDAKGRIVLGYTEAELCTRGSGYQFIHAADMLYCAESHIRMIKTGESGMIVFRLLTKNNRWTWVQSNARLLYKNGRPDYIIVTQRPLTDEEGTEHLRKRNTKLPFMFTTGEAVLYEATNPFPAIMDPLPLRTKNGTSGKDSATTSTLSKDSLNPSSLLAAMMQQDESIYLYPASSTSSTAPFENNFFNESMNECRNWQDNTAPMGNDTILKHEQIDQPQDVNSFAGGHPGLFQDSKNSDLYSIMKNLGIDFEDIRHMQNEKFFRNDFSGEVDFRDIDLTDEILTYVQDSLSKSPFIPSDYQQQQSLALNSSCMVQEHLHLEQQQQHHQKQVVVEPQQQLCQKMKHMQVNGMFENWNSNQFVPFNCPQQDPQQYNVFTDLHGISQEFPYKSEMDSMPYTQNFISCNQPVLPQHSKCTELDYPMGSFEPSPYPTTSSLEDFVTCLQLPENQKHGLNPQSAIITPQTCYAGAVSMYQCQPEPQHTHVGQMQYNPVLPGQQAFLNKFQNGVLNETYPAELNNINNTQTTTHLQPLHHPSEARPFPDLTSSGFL
NR0B1 inh: inhibitors of human orphan nuclear receptor DAX1 (NR0B1); 340,000 tested, 0.99% active; inhibition, % at 6.75 µM; P51843; HEK293 Gal4-DAX1 luciferase reporter, luminescence;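 active = inhibition above the mean over all tested compounds plus 3 SD, cut at about 4.2% in these data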;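 note: 0% = DAX1-transfected cells with DMSO and 100% = empty-vector control cells with DMSO; inhibition shows as a rise in luminescence from relieved DAX1 repression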
* hit, by the source's call; . = no result given. Compounds with a hit are over-represented: about 5.9% of the library has one in this group of screens.

SMILES	HSP90 refold inh	HSF1 activator	GAA850 FXN act	HSF1 inhib	AHR activator	NR0B1 inh
Cc1cc(C)cc(NC(=O)CCCN2C(=O)C(c3ccccc3)Oc3cccnc32)c1 (stereo not given)	3	-7	2	-4	7	-3
COc1ccc(COC(=O)C2=C(C)NC(=O)NC2c2ccc(OC)cc2)cc1 (stereo not given)	4	-3	-3	-10	8	-1
O=C(CCCCC(=O)N1CCOCCOCCOCC1)OCc1ccccc1	2	-1	0	-10	-1	-1
COc1ccc(C(=O)N(C)C(C)c2ccon2)cc1OC1CCN(C(C)C)CC1 (stereo not given)	0	-26	0	-10	1	1
CC(=O)c1cccc(NC(=O)c2ccc(N(C)S(=O)(=O)c3ccc(C)cc3)cc2)c1	8	-19	1	-2	48*	0
Cc1ccc(-n2ncc3c2CC(C)(C)CC3NC(=O)c2ccncc2)cc1 (stereo not given)	-2	-43	4	-32	0	0
N#CC(C#N)=C1C=CC=CN1/C(=C\c1ccccc1Cl)C(=O)c1ccccc1	1	.	4	.	5	-1
O=C(CN1CCOCC1)N/N=C/c1cc2ccccc2nc1Cl	-1	39	0	4	1	1
NC(=O)C1C2CCC(C2)C1C(N)=O (stereo not given)	.	.	-1	.	.	0
COC(=O)[C@H](Cc1ccccc1)[C@@H](C)OS(N)(=O)=O	-2	6	0	-7	0	1
Cc1ccc(S(=O)(=O)NC(=NCc2ccccc2)c2ccc(F)cc2)cc1	2	-82	-4	-77*	0	0
O=S1(=O)CCOCCCN1Cc1ccccc1F	-3	-5	2	-2	3	0
CC(C)CC(NC(=O)CCC(=O)OCC(=O)[C@@]1(O)CCC2[C@@H]3CCC4=CC(=O)C=C[C@]4(C)C3[C@@H](O)C[C@@]21C)C(=O)O (stereo not given in full)	-3	-56	3	-53*	15	1
CNS(=O)(=O)c1ccc(NC(=O)c2cnn3c(C(F)F)cc(-c4ccccc4)nc23)cc1	2	3	2	3	5	1
O=S(=O)(Nc1ccc(S(=O)(=O)Nc2cccc3ccccc23)cc1)c1ccccc1	-2	5	0	3	6	0
COc1ccc(OCc2cc(C(=O)N3CCCC(O)C3)no2)c2ccccc12 (stereo not given)	-2	27	8	20	52*	3
O=c1c2oc3ccccc3c2[nH]c(=S)n1-c1ccccc1	-2	-3	2	0	66*	0
CCc1nc(SCC(=O)NCCc2ccc(OC)c(OC)c2)c2c(=O)n(C)c(=O)n(C)c2n1	.	-83	0	-78*	0	-1
O=C(C[n+]1ccccc1)N1c2ccccc2Sc2ccccc21	2	4	-1	-2	-1	4.5*
COc1ccc(/C=N/Nc2ncnc3c2[nH]c2ccc(C)cc23)c(OC)c1OC	-2	-21	6	-7	63*	.
Nn1c(SCC(=O)Nc2ccc3c(c2)OCO3)nnc1-c1cccc(Cl)c1	-1	.	-1	.	35	1
CC1=NC(=O)C(N=Nc2ccccc2)N1c1ccccc1 (stereo not given)	-1	35	6	-1	23	4.6*
CC(C(=O)Nc1ccccc1Br)N1c2cccc3cccc(c23)S1(=O)=O (stereo not given)	-2	67*	4	35	-7	-1
CCn1nc([N+](=O)[O-])c(C(C#N)c2nc3cc(C(F)(F)F)ccc3s2)c(Cl)c1=O (stereo not given)	3	64*	-18	57	11	0
COc1ccc2nc(Sc3c([N+](=O)[O-])nc(C)n3Cc3ccccc3)[nH]c2c1	1	107*	.	53	3	.
SMILES	HSP90 refold inh	HSF1 activator	GAA850 FXN act	HSF1 inhib	AHR activator	NR0B1 inh
CN(CC(=O)Nc1cccc(F)c1)CC(=O)N(C)c1c(N)n(Cc2ccccc2)c(=O)[nH]c1=O	.	.	2	.	2	0
COCc1cc(=O)[nH]c(-c2ccccc2OC(F)(F)F)n1	4	-1	0	-3	7	1
CCOc1ccccc1NC(=O)c1ccc(Cl)c(NC(=O)CC(c2ccccc2)c2ccccc2)c1	2	8	1	-10	80*	0
CCOc1ccc(CN2CCC(n3nccc3NC(=O)c3ccccc3OC)CC2)cc1	-5	2	0	-1	5	0
Cn1c2ccccc2n2c(=O)c(Cl)c(-c3ccccc3)c(C#N)c12	8	-7	4	1	59*	0
C(=C\c1cc(/C=C/c2ccccc2)ncn1)/c1ccccc1	-7	6	3	18	0	5.0*
COc1ccc(/C=N/OCC(=O)NCc2cccs2)c(OC)c1	-3	8	3	-3	48*	-1
Fc1c(F)c(F)c(/C=N/NC(=S)Nc2cccnc2)c(F)c1F	-8	-1	2	0	71*	0
O=C(OC1CCCCC1)c1ccc(NC(=O)C2CCCCC2)cc1	3	32	2	13	1	0
Cc1ccc(C)c(S(=O)(=O)c2c(N)n(/N=C/c3ccco3)c3nc4ccccc4nc23)c1	1	52*	1	25	-1	0
CCCCNC(=O)C1(C)CCCCN1C(=O)c1cc(C)n(C(C)(C)C)n1 (stereo not given)	.	.	-2	.	.	.
Cc1nn(-c2ccccc2)c2nc(C(F)F)cc(C(F)F)c12	.	.	4	.	10	1
CCOC(=O)C(=O)Nc1ccc(F)cc1	-3	-6	1	5	-2	-1
CCOC(=O)c1[nH]c2ccccc2c1NC(=O)CC	-2	-2	1	2	60*	0
COc1ccc(-c2cc3cc(OC)c(OC)cc3c(C)n2)cc1	1	4	5	9	82*	0
O=CNc1cc(-c2ccoc2)cn2c(-c3ccc(F)cc3)cnc12	.	.	-1	.	.	.
COc1cc(OC)cc(-c2sc3ccc(OC)cc3c2C#CCCO)c1	.	.	4	.	30	0
Cn1c(=O)n(/N=C/c2ccccc2)c2ccccc21	-3	12	1	6	62*	-1
Cc1cccc(NC(=S)N/N=C/c2ccc([N+](=O)[O-])s2)c1	-5	-33	3	-31	71*	-1
Cn1cnc([N+](=O)[O-])c1Sc1nc2ccccc2[nH]1	1	-8	0	-2	2	.
CC(=O)c1c(C)[nH]c(C(=O)NC2=NCCS2)c1C	0	9	7	8	75*	1
COC(=O)CN1C(=O)[C@@H]2[C@H](C1=O)[C@@H]1CC(C(=O)OC)=C[C@@H](C(=O)OC)[C@@H]3C1=C(C(=O)[C@@]3(C)NC(=O)c1ccccc1)[C@@H]2C	.	-3	0	-2	2	1
COc1ccccc1-c1csc(C(O)c2ccc(F)cc2)n1 (stereo not given)	.	.	3	.	.	.
Cc1ccc(-c2csc(NC(=O)c3ccco3)n2)cc1C	-2	62*	5	8	1	4.3*
O=C(CNC(=O)c1ccc(Br)o1)Nc1ccc(N2CCCCCC2)cc1	.	.	0	.	.	1
Cc1ccc(S(=O)(=O)c2c(C(=O)c3ccccc3)cnc3cc4c(cc23)OCCO4)cc1	1	-74	-2	-66*	-1	-1
O=C(Nc1ccccc1)C1CCCN(C(=O)c2ccc(Cl)cc2)C1 (stereo not given)	-1	23	0	-1	-2	-2
COc1ccc(CCNC(=O)CSc2nnc3ccc(-c4ccccn4)nn23)cc1	.	-7	0	-7	-1	-2
CC(C)(C)OC(=O)N1CCc2onc(-c3ccccc3F)c2C1=O	.	.	2	.	.	0
